In PubChem BioAssay AID1159580 (chemical genetic matrix, 2015):
Values joined by “and” are separate entries in the source; they are usually repeats but may differ in a detail not shown here. Equal values may be shown once. The whole screen tested about 5,500 compounds, of which about 2,000 (36%) were called active. About 18% were inconclusive and are not listed. Cut-off read from the data, not from the text of the source: active = normalized growth mostly below about 0.91 (no sharp cut-off); inconclusive = no clear call, values can overlap the other calls; inactive = mostly above about 0.92. Some of the results follow.

Assay: chemical genetic growth profiling, strain panel (AID 1159580);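 note: tested at 20 µM; growth read once vehicle control cultures reached saturation at 30 °C; 1 = growth at the plate median or of vehicle wells; lower values mean less growth of the strain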
Settings: growth OD

Measured: normalized growth

CC(=O)N[C@@H]1[C@@H](C(O)[C@H](O)CO)O[C@](O)(C(=O)O)C[C@@H]1O (some centres not stated)
inactive: S. cerevisiae deletion strains, locus YAL013W, strain DEP1, active compounds read low 1.01 | S. cerevisiae deletion strains, locus YBR021W, strain FUR4, active compounds read low 1.02 | S. cerevisiae deletion strains, locus YBR229C, strain ROT2, active compounds read low 1 | S. cerevisiae deletion strains, locus YCL029C, strain bik1, active compounds read low 0.997 | S. cerevisiae deletion strains, locus YDL035C, strain GPR1, active compounds read low 1.01 | S. cerevisiae deletion strains, locus YDL074C, strain BRE1, active compounds read low 1.04 | S. cerevisiae deletion strains, locus YDL101C, strain DUN1, active compounds read low 1.03 | S. cerevisiae deletion strains, locus YDL134C, strain PPH21, active compounds read low 1 | S. cerevisiae deletion strains, locus YDL185W, strain tfp1, active compounds read low 1.02 | S. cerevisiae deletion strains, locus YDL192W, strain arf1, active compounds read low 0.999 | S. cerevisiae deletion strains, locus YDR101C, strain arx1, active compounds read low 1 | S. cerevisiae deletion strains, locus YDR150W, strain NUM1, active compounds read low 1 | S. cerevisiae deletion strains, locus YDR162C, strain NBP2, active compounds read low 1.02 | S. cerevisiae deletion strains, locus YDR318W, strain mcm21, active compounds read low 1.01 | S. cerevisiae deletion strains, locus YDR388W, active compounds read low 1.01 | S. cerevisiae deletion strains, locus YDR502C, strain sam2, active compounds read low 0.998 | S. cerevisiae deletion strains, locus YEL061C, strain CIN8, active compounds read low 1 | S. cerevisiae deletion strains, locus YER110C, active compounds read low 1 | S. cerevisiae deletion strains, locus YER155C, strain BEM2, active compounds read low 1 | S. cerevisiae deletion strains, locus YER167W, strain BCK2, active compounds read low 1 | S. cerevisiae deletion strains, locus YGL078C, strain dbp3, active compounds read low 0.982 | S. cerevisiae deletion strains, locus YGL086W, strain mad1, active compounds read low 1 | S. cerevisiae deletion strains, locus YGL248W, strain PDE1, active compounds read low 1.01 | S. cerevisiae deletion strains, locus YGR078C, strain PAC10, active compounds read low 1.03 | S. cerevisiae deletion strains, locus YGR135W, strain pre9, active compounds read low 1.01 | S. cerevisiae deletion strains, locus YGR229C, strain SMI1, active compounds read low 1.02 | S. cerevisiae deletion strains, locus YGR252W, strain gcn5, active compounds read low 0.958 | S. cerevisiae deletion strains, locus YHR030C, strain SLT2, active compounds read low 0.998 and 1.01 | S. cerevisiae deletion strains, locus YHR079C, strain IRE1 (second series), active compounds read low 1.01 | S. cerevisiae deletion strains, locus YHR079C, strain IRE1, active compounds read low 1 | S. cerevisiae deletion strains, locus YHR094C, strain hxt1, active compounds read low 1.01 | S. cerevisiae deletion strains, locus YHR129C, strain ARP1, active compounds read low 1.02 | S. cerevisiae deletion strains, locus YHR200W, strain rpn10, active compounds read low 1.01 | S. cerevisiae deletion strains, locus YIL066C, strain RNR3, active compounds read low 1.02 | S. cerevisiae deletion strains, locus YIL073C, strain SPO22, active compounds read low 1.02 | S. cerevisiae deletion strains, locus YIL125W, strain kgd1, active compounds read low 0.993 | S. cerevisiae deletion strains, locus YIR030C, strain dcg1, active compounds read low 0.999 | S. cerevisiae deletion strains, locus YJL095W, strain BCK1, active compounds read low 1.06 and 0.995 | S. cerevisiae deletion strains, locus YJL134W, strain LCB3, active compounds read low 1.01 | S. cerevisiae deletion strains, locus YJL168C, strain set2, active compounds read low 1.01 | S. cerevisiae deletion strains, locus YJL187C, strain SWE1 (second series), active compounds read low 1.04 | S. cerevisiae deletion strains, locus YJR043C, strain POL32, active compounds read low 1.04 | S. cerevisiae deletion strains, locus YJR066W, strain TOR1, active compounds read low 0.916 | S. cerevisiae deletion strains, locus YJR075W, strain HOC1, active compounds read low 1.02 | S. cerevisiae deletion strains, locus YKL009W, strain mrt4, active compounds read low 1.02 | S. cerevisiae deletion strains, locus YKL068W, active compounds read low 0.998 | S. cerevisiae deletion strains, locus YKL085W, strain MDH1 (second series), active compounds read low 1 | S. cerevisiae deletion strains, locus YKL085W, strain MDH1, active compounds read low 1 | S. cerevisiae deletion strains, locus YKL190W, strain CNB1, active compounds read low 1.01 | S. cerevisiae deletion strains, locus YKR001C, strain vps1, active compounds read low 1.01 | S. cerevisiae deletion strains, locus YLR039C, strain RIC1, active compounds read low 1.02 | S. cerevisiae deletion strains, locus YLR058C, strain SHM2, active compounds read low 1.01 | S. cerevisiae deletion strains, locus YLR102C, strain apc9, active compounds read low 1.01 | S. cerevisiae deletion strains, locus YLR113W, strain HOG1, active compounds read low 1.05 | S. cerevisiae deletion strains, locus YLR262C, strain YPT6, active compounds read low 1.03 | S. cerevisiae deletion strains, locus YLR268W, strain sec22, active compounds read low 1.07 | S. cerevisiae deletion strains, locus YLR330W, strain CHS5, active compounds read low 1 | S. cerevisiae deletion strains, locus YLR342W, strain FKS1 (second series), active compounds read low 1.02 | S. cerevisiae deletion strains, locus YLR371W, strain rom2, active compounds read low 1.01 | S. cerevisiae deletion strains, locus YLR418C, strain cdc73, active compounds read low 1.01 | S. cerevisiae deletion strains, locus YML016C, strain PPZ1, active compounds read low 1.01 | S. cerevisiae deletion strains, locus YML032C, strain rad52, active compounds read low 1.05 | S. cerevisiae deletion strains, locus YML124C, strain tub3, active compounds read low 0.997 | S. cerevisiae deletion strains, locus YMR078C, strain ctf18, active compounds read low 1.01 | S. cerevisiae deletion strains, locus YMR223W, strain ubp8, active compounds read low 0.975 | S. cerevisiae deletion strains, locus YMR263W, strain SAP30, active compounds read low 1.02 | S. cerevisiae deletion strains, locus YMR307W, strain GAS1, active compounds read low 1.01 | S. cerevisiae deletion strains, locus YNL067W, strain RPL9B, active compounds read low 1.05 | S. cerevisiae deletion strains, locus YNL128W, strain TEP1, active compounds read low 1.03 | S. cerevisiae deletion strains, locus YNL153C, strain GIM3, active compounds read low 1.04 | S. cerevisiae deletion strains, locus YNL183C, strain NPR1, active compounds read low 0.913 | S. cerevisiae deletion strains, locus YNL233W, strain BNI4, active compounds read low 1.03 | S. cerevisiae deletion strains, locus YNL250W, strain rad50, active compounds read low 0.999 | S. cerevisiae deletion strains, locus YNL271C, strain bni1, active compounds read low 1.01 | S. cerevisiae deletion strains, locus YNL298W, strain CLA4, active compounds read low 0.994 | S. cerevisiae deletion strains, locus YNL307C, strain MCK1, active compounds read low 1 | S. cerevisiae deletion strains, locus YNL322C, strain KRE1, active compounds read low 1 | S. cerevisiae deletion strains, locus YNR052C, strain pop2, active compounds read low 1.01 | S. cerevisiae deletion strains, locus YOL006C, strain TOP1, active compounds read low 1.15 | S. cerevisiae deletion strains, locus YOL012C, strain htz1 1.02 | S. cerevisiae deletion strains, locus YOL147C, strain pex11, active compounds read low 1 | S. cerevisiae deletion strains, locus YOR061W, strain CKA2, active compounds read low 1.01 | S. cerevisiae deletion strains, locus YOR069W, strain VPS5, active compounds read low 1.01 | S. cerevisiae deletion strains, locus YOR136W, strain idh2, active compounds read low 0.986 | S. cerevisiae deletion strains, locus YOR144C, strain elg1, active compounds read low 0.994 | S. cerevisiae deletion strains, locus YOR184W, strain ser1, active compounds read low 0.994 | S. cerevisiae deletion strains, locus YOR231W, strain MKK1, active compounds read low 0.996 | S. cerevisiae deletion strains, locus YOR316C, strain cot1, active compounds read low 1.01 | S. cerevisiae deletion strains, locus YPL055C, strain LGE1, active compounds read low 1.02 | S. cerevisiae deletion strains, locus YPL241C, strain CIN2, active compounds read low 1.01 | S. cerevisiae deletion strains, locus YPL256C, strain CLN2, active compounds read low 0.99 | S. cerevisiae deletion strains, locus YPR119W, strain clb2, active compounds read low 1 | S. cerevisiae deletion strains, locus YPR141C, strain kar3, active compounds read low 0.999 | S. cerevisiae deletion strains, locus YPR163C, strain tif3, active compounds read low 1.01 | S. cerevisiae deletion strains, locus YPR167C, strain met16, active compounds read low 1 | S. cerevisiae deletion strains, strain wtn01, active compounds read low 1.01 | S. cerevisiae strains, strain wild type, active compounds read low 1.01
